Measurements published in PubChem BioAssay (EPA / NIEHS).
Results filed as inconclusive are left out. A structure can be active in one record and inactive in another. Active and inactive are the calls of the source. How the source made its calls, unless noted: active means hit-call score of the fitted dose curve at least 0.9, where 1 is the maximum; inactive means score below 0.9.

Columns and labels:
[1] = VALA_TUBHUV_Agonist_CellCount: Viability Assessment in the VALA Sciences human Umbilical Vein Endothelial Tubule Formation (TUBHUV) Agonism Assay (AID 2284309; active means hit-call score of the fitted dose curve at least 0.9, where 1 is the maximum)
Procedure, shortened: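 Viability endpoint by fluorescent imaging of fixed nuclear/CD31-stained HUVEC–HDF co-cultures. Readout is cell count, fitted upward against 0.1% DMSO. Compound exposure was 72 h in 10 ng/ml VEGF, after 3-day co-culture priming.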

[2] = IUF_NPC2a_radial_glia_migration_72hr: Leibniz Research Institute for Environmental Medicine (IUF) 72-hour Neural Progenitor Cell Migration Assay for Radial Glia Migration (NPC2a) (AID 2284299)
Procedure, shortened: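 Readout: mean of four manual brightfield measurements of radial glia migration distance (um) at 72 h. hNPC spheres (0.3 mm) exposed to 7 compound concentrations plus solvent control on PDL/laminin, 37C, 5% CO2; activity fitted relative to DMSO.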

[3] = IUF_NPC2b_neuronal_migration_120hr: Leibniz Research Institute for Environmental Medicine (IUF) 120-hour Neural Progenitor Cell Migration Assay for Neuron Migration (NPC2b) (AID 2284300)
Procedure, shortened: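 Read-out is mean distance from sphere edge to each TUBB3-positive neuron at 120 h, expressed relative to radial glia migration distance and to DMSO baseline. Single 0.3 mm human NPC spheres differentiated on laminin under continuous compound exposure.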

[4] = IUF_NPC3_neuronal_differentiation_120hr: Leibniz Research Institute for Environmental Medicine (IUF) 120-hour Neuronal Differentiation Assay (NPC3) (AID 2284301)
Procedure, shortened: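 Neuronal differentiation of primary human neural progenitors measured by high-content imaging: percent TUBB3+ of Hoechst+ nuclei within migrated area at 120 h, seven-point serial dilution plus solvent control, gain or loss relative to DMSO.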

[5] = IUF_NPC5_oligodendrocyte_differentiation_120hr: Leibniz Research Institute for Environmental Medicine (IUF) 120-hour Oligodendrocyte Differentiation Assay (NPC5) (AID 2284304; active means hit-call score of the fitted dose curve at least 0.9, where 1 is the maximum;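 further: primary human fetal neural progenitor spheres plated to migrate and differentiate; share of O4-positive cells among Hoechst nuclei found by CNN image analysis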)
Procedure, shortened: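 Oligodendrocyte differentiation was scored after 120 h as the O4-positive share of Hoechst-stained nuclei across the neurosphere migration area, using a trained convolutional neural network on high-content fluorescence images. Human fetal neural progenitor spheres were dosed from day 0, normalised to DMSO.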

[6] = IUF_NPC4_neurite_area_120hr: Leibniz Research Institute for Environmental Medicine (IUF) 120-hour Neuronal Morphology Assay for Neurite Area (NPC4) (AID 2284305; active means hit-call score of the fitted dose curve at least 0.9, where 1 is the maximum)
Procedure, shortened: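 Endpoint at 120 h: automated imaging of TUBB3/Hoechst-stained differentiating human neural progenitor spheres, neurite area per neuron from skeletonization. DMSO solvent control, not above 0.1%, set the baseline; medium was half-replaced on day 3.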

[7] = IUF_NPC2-5_cytotoxicity_72hr: Cytotoxicity Assessment at 72 hours in the Leibniz Research Institute for Environmental Medicine (IUF) Neural Progenitor Cell Migration and Differentiation Assay for Cytotoxicity (NPC2-5) (AID 2284306; active means hit-call score of the fitted dose curve at least 0.9, where 1 is the maximum;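 further: LDH release into supernatant measured by resorufin fluorescence marking membrane damage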)
Procedure, shortened: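 Primary human neural progenitor spheres migrate and differentiate on laminin. Compound is present from the start of differentiation, with DMSO kept at or below 0.1%. At 72 h, supernatant LDH is quantified fluorometrically, with values fitted in the positive direction.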

[8] = IUF_NPC2-5_cytotoxicity_120hr: Cytotoxicity Assessment at 120 hours in the Leibniz Research Institute for Environmental Medicine (IUF) Neural Progenitor Cell Migration and Differentiation Assay (NPC2-5) (AID 2284307; active means hit-call score of the fitted dose curve at least 0.9, where 1 is the maximum;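 on AC50: LDH released into supernatant as membrane damage marker via resorufin fluorescence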)
Procedure, shortened: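 Sphere plating starts differentiation and exposure together at day 0. Compound solution is half-replaced on day 3. At 120 h, medium supernatant is taken for an LDH membrane-integrity read based on resazurin reduction to resorufin fluorescence.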

[9] = IUF_NPC2-5_cell_number_120hr: Cell Number Assessment at 120 hours in the Leibniz Research Institute for Environmental Medicine (IUF) Neural Progenitor Cell Migration and Differentiation Assay (NPC2-5) (AID 2284308);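 further: count of Hoechst-stained nuclei in migration zone around plated human neural progenitor spheres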
Procedure, shortened: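 hNPC spheres, one per well, PDL/laminin, N2 medium, 37C, 5% CO2. Dosing day 0 → half-medium change with fresh compound day 3 → fix 120 h. Readout: Hoechst+ nuclei count, migration area; 7 concentrations plus solvent control.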

CD69, CD69 (gene 969) = assay: BSK_LPS_CD69: BioMAP Diversity Plus: LPS Assay for CD69 Biomarker Activity (AID 2284303); conditions: primary human HUVEC with PBMC
Procedure, shortened: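 CD69 surface levels were read by ELISA after 24 h chemical treatment of an LPS-stimulated HUVEC plus PBMC co-culture; positive-direction fit against DMSO vehicle.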

Measured: AC50

Oc1ccc2ccc3cccc4ccc1c2c34
inactive: [1]

CC(C)COC(=O)c1ccccc1C(=O)OCC(C)C
not listed: [1] | CD69, CD69 (gene 969)
inactive: all other assays above

CC(C)(C)C(O)(CCc1ccc(Cl)cc1)Cn1cncn1 (stereo not given)
not listed: [1] | CD69, CD69 (gene 969)
inactive: all other assays above

COC(=O)Nc1nc2ccccc2[nH]1
inactive: [3] | [4] | [6] | [7]
active: [2] 8090 nM | [9] 7820 nM

[O-][Cl+]O
not listed: [1] | [5] | CD69, CD69 (gene 969)
inactive: all other assays above

O=P(OCCCl)(OCCCl)OCCCl
not listed: [5] | CD69, CD69 (gene 969)
inactive: all other assays above

OCCOCCO
not listed: [1] | [6] | CD69, CD69 (gene 969)
inactive: all other assays above

CCCCOC(=O)c1ccccc1C(=O)OCc1ccccc1
active: [2] 18500 nM
not listed: [1] | [5] | CD69, CD69 (gene 969)
inactive: all other assays above

CCNS(=O)(=O)C(F)(F)C(F)(F)C(F)(F)C(F)(F)C(F)(F)C(F)(F)C(F)(F)C(F)(F)F
inactive: CD69, CD69 (gene 969)
active: CD69, CD69 (gene 969) 15400 nM

CCC[CH2][Sn]([Cl])([CH2]CCC)[CH2]CCC
active: [2] 386 nM | [3] 319 nM | [4] 284 nM | [5] 120 nM | [6] 312 nM | [7] 310 nM | [8] 455 nM | [9] 310 nM

CO[C@@H]1[C@H](OC(=O)NC(=O)CCl)CC[C@]2(CO2)[C@H]1[C@@]1(C)O[C@@H]1CC=C(C)C
inactive: [1]

CNC(=O)Oc1cccc2c1OC(C)(C)C2
not listed: [1] | CD69, CD69 (gene 969)
inactive: all other assays above

COP(=S)(OC)SCN1C(=O)c2ccccc2C1=O
not listed: [1] | CD69, CD69 (gene 969)
inactive: all other assays above

Clc1ccc(Cl)c(Cl)c1
inactive: [1]
